A short description of assay [1]: inhibitors of TNFa-induced NFkB p65 translocation, primary screen, imaging, HUVEC, MLSMR starter and 10KST1 sets (AID 438;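 active means inhibition above 20% together with a positive visual image hit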;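 further: compound added about 3h40 before a 20 min TNFalpha stimulation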;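 on inhibition: signal is the nuclear over cytoplasmic p65 intensity ratio per well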). The following applies: HUVEC TNFa-induced p65 nuclear translocation; cell count: measured here: nuclei count (cytotoxicity indicator), at 2.08 µM unless noted; inhibition: at 2 µM, stronger effect = higher value unless noted.
A short description of assay [2]: reduction of polyQ htt aggregates in cells – imaging, exon1htt(103Q)mCFP cells, high-content imaging, primary screen (AID 483;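 active means visual image review flags a hit and inhibition of aggregation exceeds 20%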;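 further: compound exposure lasted 3 days before fixation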;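 on nuclei count: percent of the per-plate median nuclei count of sample wells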). The following applies: exon1htt(103Q)mCFP cell line, aggregate imaging, at 2 µM; inhibition of aggregation: stronger effect = higher value; nuclei count: measured here: cell count, toxicity.
Assay [3] in a line: endothelial E-selectin expression blockers – imaging, HUVEC, immunofluorescence, MLSMR starter and 10KST1 sets, primary screen (AID 487;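 active means visually confirmed hit in the image check and inhibition above 20%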;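 on inhibition: signal is fraction of cell area covered by stained E-selectin grains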;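 on nuclei count: 100% = median nuclei count of all wells on the same plate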). The following applies: HUVEC TNFalpha-induced E-selectin immunofluorescence imaging, at 2 µM; inhibition: stronger effect = higher value; nuclei count: measured here: cell number, toxicity.
Assay [4] has as its target Voltage-gated potassium channel subunit beta-2 (Rattus norvegicus) (UniProt P62483). In words: inhibitors of rat Kvbeta2 reductase activity – biochemical, NADPH fluorescence, primary screen (AID 622;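 active means fluorescence slope higher than the sample average by over 3 SD, cut at about -0.22 in these data, passing the limit was not always enough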;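 further: slope of raw intensity against log time taken from 70 to 1610 s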). The conditions noted are these: recombinant KvBeta, 4-cyanobenzaldehyde reduction, at 10 µM, stronger effect = higher value.
Assay [5] has the same target. In words: enhancers of rat Kvbeta2 NADPH turnover – biochemical, NADPH fluorescence, primary screen (AID 623;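 active means NADPH fluorescence slope more negative than the mean of all samples by about 3 SD, 99.7% confidence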;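 further: fluorescence intensity change per second fitted from 20 to 320 s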). The conditions noted are these: Recombinant KvBeta, NADPH fluorescence decrease slope, 10 min; at 10 µM; stronger effect = lower value.
For assay [6], the target named is Alpha-2C adrenergic receptor (Homo sapiens) (UniProt P18825). In words: compounds altering alpha2C-coupled GIRK flux – cell-based, HEK293 alpha2C/GIRK1/2, thallium flux, primary screen (AID 624;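 active means fluorescence slope after compound addition differing from the mean of all screened samples at 99.7% confidence, in either direction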;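 further: slope of fluorescence ratio to pre-addition baseline per second over 15 to 24 s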). The conditions noted are these: thallium flux BTC fluorescence, at 10 µM, actives lie on both sides.
Chain of Alpha-2C adrenergic receptor (Homo sapiens) (P18825 whole entry, looked up): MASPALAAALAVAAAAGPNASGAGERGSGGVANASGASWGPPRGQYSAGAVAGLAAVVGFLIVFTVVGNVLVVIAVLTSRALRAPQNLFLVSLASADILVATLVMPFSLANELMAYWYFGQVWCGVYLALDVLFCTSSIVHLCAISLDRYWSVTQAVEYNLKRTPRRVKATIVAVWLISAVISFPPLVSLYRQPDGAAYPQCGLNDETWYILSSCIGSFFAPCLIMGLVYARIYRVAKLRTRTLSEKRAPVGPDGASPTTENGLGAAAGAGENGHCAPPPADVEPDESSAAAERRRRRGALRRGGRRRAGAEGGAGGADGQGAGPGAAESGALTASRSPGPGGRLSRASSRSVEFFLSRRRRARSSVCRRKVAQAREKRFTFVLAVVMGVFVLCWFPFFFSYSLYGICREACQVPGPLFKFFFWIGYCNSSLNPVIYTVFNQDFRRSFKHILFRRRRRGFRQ
The nature of assay [7]: blockers of RIG-like receptor reporter activation – cell-based, Sendai virus stimulus, luciferase, 10K MLSCN set, TLR/RLR signaling modifier project, primary screen (AID 602276).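 Further: firefly luciferase from ISG56 promoter only with Renilla not read in this screen; 0% = Sendai virus plus DMSO and 100% = medium plus DMSO without virus.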 The conditions noted are these: HEK293 RL24 IRF3 luciferase reporter, at 10 µM, stronger effect = higher value. A general note: Reporter assays use an easily measured gene product as a stand-in for the process of interest.

Assay [8] can be described thus: TLR3 IRF3 reporter activation blockers – cell-based, poly I:C stimulus, luciferase, 10K MLSCN set, primary screen (AID 602277;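 active means inhibition of the reporter signal at or above 50%; inactive means inhibition below 50%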). The conditions noted are these: HEK293-TLR3 RL24 IRF3 luciferase reporter, at 10 µM, stronger effect = higher value.

The structures appear in SMILES notation. Activity calls are given as the source filed them.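 How the source made its calls, unless noted: active means inhibition at or above 50% at 10 µM; inactive means inhibition below 50%.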

These results are taken from PubChem BioAssay.

Chain of Voltage-gated potassium channel subunit beta-2 (Rattus norvegicus) (P62483 whole entry, looked up): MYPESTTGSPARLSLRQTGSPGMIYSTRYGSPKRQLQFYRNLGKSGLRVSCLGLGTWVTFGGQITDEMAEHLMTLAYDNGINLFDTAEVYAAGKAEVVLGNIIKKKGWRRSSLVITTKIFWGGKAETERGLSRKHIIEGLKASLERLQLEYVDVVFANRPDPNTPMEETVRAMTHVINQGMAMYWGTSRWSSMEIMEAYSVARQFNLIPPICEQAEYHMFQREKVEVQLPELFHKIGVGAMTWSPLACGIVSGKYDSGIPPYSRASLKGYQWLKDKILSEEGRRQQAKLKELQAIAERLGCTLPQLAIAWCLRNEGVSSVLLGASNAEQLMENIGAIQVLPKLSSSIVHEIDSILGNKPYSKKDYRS

By inhibition is commonly meant the change of the read-out against control, counted positive when it falls. Regarding `CCCCn1c(O)c(C(CC)=Nc2cccc(C(=O)O)c2)c(=O)[nH]c1=O`, the cell count in assay [1] amounted to 688. Further, the inhibition in assay [1] was -5.8% (inactive); in assay [3], -25.6% (inactive); in assay [7] it was 9.53% (inactive); in assay [8], 9.91% (inactive). Also, the inhibition of aggregation in assay [2] is 9.5% (inactive). For the same compound, the nuclei count was found to be 86.6% in assay [2] and 105% in assay [3]. For the same compound, the fluorescence slope in assay [4] was -0.382 (inactive). The NADPH fluorescence slope in assay [5] is 2.4e-05 (inactive). Moreover, in assay [6], the slope was 0.00652 (inactive).

Regarding `COc1ccc(S(=O)(=O)NC(CC(=O)N2CCC3(CC2)OCCO3)c2ccco2)cc1` (configuration not stated), in assay [1], the cell count came out at 633. The inhibition in assay [1] is 6.7% (inactive); in assay [3] it was -121% (inactive); in assay [7], 17.9% (inactive); in assay [8], 22.1% (inactive). In addition, the inhibition of aggregation in assay [2] was 16.2% (inactive). In addition, the nuclei count in assay [2] is 86.8%; in assay [3], 144%. In addition, the fluorescence slope in assay [4] is -0.451 (inactive). In assay [5], the NADPH fluorescence slope was -0.000345 (inactive). Besides, in assay [6], the slope was 0.00534 (inactive).

`Cc1oc2ccc(OC(=O)N(C)C)cc2c1C(=O)OC(C)C` had a cell count in assay [1] of 450. The inhibition is 0.8% (inactive) in assay [1], -78.3% (inactive) in assay [3], 9.46% (inactive) in assay [7] and -11.8% (inactive) in assay [8]. In addition, the inhibition of aggregation in assay [2] was 1.1% (inactive). Further, the figures for the nuclei count in assay [2] and in assay [3] were 99.7% and 155%, respectively. For the same compound, in assay [4], the fluorescence slope is -0.606 (inactive). The NADPH fluorescence slope in assay [5] was -3.3e-05 (inactive). The slope in assay [6] was 0.00801 (inactive).

In turn, `CC1(C)C(c2ccccc2)=NC(c2cccnc2)N1O` (configuration not stated) gave a cell count in assay [1] of 309. Also, the inhibition in assay [1] is 8.2% (inactive); in assay [3] it was 17.6% (inactive); in assay [7] it was 14.6% (inactive); in assay [8], 25.5% (inactive). Moreover, in assay [2], the inhibition of aggregation is -17.9% (inactive). In addition, the nuclei count was 108% in assay [2] and 99.6% in assay [3]. In addition, the fluorescence slope in assay [4] is -0.495 (inactive). Also, in assay [5], the NADPH fluorescence slope was -6.7e-05 (inactive). Besides, the slope in assay [6] was 0.00634 (inactive).

The compound `CC1=C(C(=O)N2CCC3(CC2)OCCO3)C2(CCC(C)CC2)OC1=O` (configuration not stated) had a cell count in assay [1] of 651. For the same compound, the inhibition in assay [1] is -25.5% (inactive); in assay [3] it was -0.9% (inactive); in assay [7], 7.64% (inactive); in assay [8], 31.1% (inactive). The inhibition of aggregation in assay [2] was 3.3% (inactive). The nuclei count in assay [2] worked out at 104%; in assay [3], 103%. In addition, the fluorescence slope in assay [4] was -0.377 (inactive). Also, in assay [5], the NADPH fluorescence slope is -4.4e-05 (inactive). For the same compound, the slope in assay [6] was 0.00593 (inactive).

In assay [1], `Cc1ccccc1NC1=NCCCS1` had a cell count of 457. The inhibition in assay [1] is -10.3% (inactive); in assay [3], 67.8% (inactive); in assay [7], 0.817% (inactive); in assay [8], 19% (inactive). Moreover, in assay [2], the inhibition of aggregation was 29.9% (active). The values for the nuclei count in assay [2] and in assay [3] were 83.1% and 74.1%, respectively. For the same compound, in assay [4], the fluorescence slope is -0.357 (inactive). In addition, the NADPH fluorescence slope in assay [5] was -3.1e-05 (inactive). Also, in assay [6], the slope is 0.00361 (inactive).

`COc1ccc(CN2CCN(C(=O)Cc3ccccc3)CC2)c(OC)c1` had a cell count in assay [1] of 402. In addition, the inhibition in assay [1] was 2.1% (inactive); in assay [3], -13.2% (inactive); in assay [7], 15.3% (inactive); in assay [8], 25.6% (inactive). Further, the inhibition of aggregation in assay [2] was 8% (inactive). The nuclei count in assay [2] was 94%; in assay [3], 114%. Moreover, the fluorescence slope in assay [4] was -0.6 (inactive). In assay [5], the NADPH fluorescence slope was 1.9e-05 (inactive). Also, the slope in assay [6] is 0.00526 (inactive).
